High-throughput results from PubChem.
Shown are actives, neighbours in structure and some others; about 19% of the full set was active somewhere.
DT40 TDP1 CPT: growth inhibition of DT40 Tdp1-/-;hTDP1 cells with camptothecin (screen for TDP1 inhibitors). chicken DT40 Tdp1-/-;hTDP1 cells + 20 nM CPT, ATP luminescence, 48 h. Potency, µM (top dose mostly 46.2 µM), for the others: at the highest dose activity change, negative = growth inhibition, hits mostly inhibitors. actives 12% (n = 420,000). AID 686979; further: potency means the concentration at half of the fitted maximal effect; on the % scale 0 is the no-effect control and ±100 the full control effect; nearly all actives have a fitted effect of over 55% in size
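Chicken DT40 Tdp1-/- cells complemented with human TDP1, 400 cells/well, exposed to compounds plus 20 nM camptothecin for at least 48 h at 37 C; viability read as ATP content by CellTiter-Glo luminescence.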
TGFb inhibitor: TGF-b pathway inhibition; Potency, µM (highest dose often 46.1 µM), for the others: at the highest dose activity, negative = inhibition, hits mostly inhibitors; HepG2 CAGA-GFP TGF-b/SMAD3 reporter, GFP fluorescence, 18 h; TGF-beta stimulated, 500 pg/mL final; actives 1.2% (n = 410,000); further: potency means the concentration at half of the fitted maximal effect; on the % scale 0 is the no-effect control and ±100 the full control effect; nearly all actives have a fitted effect of over 65% in size
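First, reporter cells (HEPG2 CAGA-GFP) rested 2 h at 37 degrees C. Next, compounds were pinned in and TGF-beta added to 500 pg/mL final. After 18 h, GFP was imaged per cell and summed per well.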
DT40 TDP1 no CPT: qHTS for Inhibitors of human tyrosyl-DNA phosphodiesterase 1 (TDP1): qHTS in cells in absence of CPT. Potency, µM (doses to about 46.2 µM), for the others: at the top dose activity change, negative = growth inhibition, most hits filed as inhibitors. DT40 Tdp1-/- hTDP1 cells, no CPT, ATP luminescence, 48 h. AID 686978, 2013. actives 15% (n = 420,000); further: potency means the concentration at half of the fitted maximal effect; on the % scale 0 is the no-effect control and ±100 the full control effect; nearly all actives have a fitted effect of over 55% in size
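Cells were dispensed at 400 per well, compounds added by pin tool, plates incubated ≥48 hr at 37 °C, then CellTiter-Glo added for 30 min at room temperature before luminescence reading. Line: DT40 Tdp1-/- complemented with hTDP1; camptothecin omitted.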
HepG2 tox: HepG2 cytotoxicity, counter-screen for TGF-b inhibitors; actives 0.76% (n = 410,000); AID 588856; HepG2 CAGA-GFP viability, ATP luminescence, 18 h; Potency, µM (titrated, usually from 46.1 µM), for the others: at the highest dose activity change, negative = cytotoxicity, most hits filed as cytotoxic; further: potency means the concentration at half of the fitted maximal effect
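CellTiter-Glo luminescence gave cytotoxicity after 18 hours at 37 degrees C. The cells were HepG2 CAGA-GFP in 1% FBS DMEM, stimulated with 500 pg/mL TGF-beta after compound addition. %Activity was normalised to no-cell wells (complete cell-killing) and DMSO (no toxicity), and curves were fitted and classified.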
IL1B secr inh: inflammasome signaling inhibition, IL-1 beta readout | THP-1 LPS/ATP IL-1B secretion, AlphaLISA, 16 h; hits give low values | activity change, % at 57.5 µM | actives 4.7% (n = 360,000) | AID 743279; in the data active means activity change below about -50%; inconclusive means mostly about -30% to -49%; further: on the % scale 0 is the no-effect control and ±100 the full control effect
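THP-1 cells pretreated 1 hr with compounds (up to 57.5 uM final), then stimulated with LPS (250 ng/mL final) plus ATP (1.25 mM final); secreted IL-1B measured by AlphaLISA after 16 hr, decreased signal indicating inhibition.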
ASM inhibitor: blocks human secretory acid sphingomyelinase | P17405 | placental ASM, HMU-PC fluorogenic substrate, 60 min | Potency, µM (series often up to 57.5 µM), without a hit: at the highest dose activity change, negative = inhibition, hits mostly inhibitors | actives 0.006% (n = 340,000) | AID 504937; further: potency means the concentration at half of the fitted maximal effect
Target sequence (P17405 47-631 limits assumed): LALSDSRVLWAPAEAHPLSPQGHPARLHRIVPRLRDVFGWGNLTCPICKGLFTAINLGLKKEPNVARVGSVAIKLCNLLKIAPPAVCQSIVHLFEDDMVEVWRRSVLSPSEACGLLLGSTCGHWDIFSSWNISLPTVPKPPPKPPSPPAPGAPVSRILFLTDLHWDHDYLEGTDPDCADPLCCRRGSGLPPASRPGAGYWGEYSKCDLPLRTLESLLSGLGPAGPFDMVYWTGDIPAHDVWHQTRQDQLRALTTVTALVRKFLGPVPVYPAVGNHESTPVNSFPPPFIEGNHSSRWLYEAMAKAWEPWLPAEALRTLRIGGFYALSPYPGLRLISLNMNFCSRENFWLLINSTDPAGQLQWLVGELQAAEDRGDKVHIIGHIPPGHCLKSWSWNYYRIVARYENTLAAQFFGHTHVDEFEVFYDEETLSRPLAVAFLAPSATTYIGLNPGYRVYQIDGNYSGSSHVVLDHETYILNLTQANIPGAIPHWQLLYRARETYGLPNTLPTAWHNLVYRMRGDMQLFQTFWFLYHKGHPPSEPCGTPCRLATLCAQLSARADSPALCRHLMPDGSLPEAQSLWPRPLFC
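Human placenta-derived ASM preincubated with compound 10 min at room temperature, then reacted with 9 uM (final) fluorogenic HMU-PC substrate for 60 min at 37 C. Stop solution raises pH to 10; fluorescence read at Ex 386/Em 447 nm.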
Active calls of the source: *. Unless noted, the call rests on the fitted dose curve; in most records, active means well fitted curve in the direction sought with a large enough effect; inconclusive means small, poorly fitted or top-dose-only effect, or another doubt; inactive means no such curve, though single readings can be large; an effect the other way counts as inactive or inconclusive.

CSc1ncnc2c1ncn2CCCNCc1ccc2c(c1)OCO2 was read as DT40 TDP1 CPT 3%, TGFb inhibitor 4%, DT40 TDP1 no CPT -16%, HepG2 tox 2% and IL1B secr inh 12.
`CC(=O)Nc1ccc(NC(=O)C2Cc3c(-c4ccco4)ccnc3O2)cc1` (stereo unspecified) gave DT40 TDP1 CPT inconclusive, TGFb inhibitor 4%, DT40 TDP1 no CPT -28%, HepG2 tox -25% and IL1B secr inh -18.
For O=C(NCC(c1cccnc1)N1CCc2ccccc21)C(=O)Nc1ccccc1F (stereo unspecified) the results were DT40 TDP1 CPT 7.3µM*, TGFb inhibitor inconclusive, DT40 TDP1 no CPT inconclusive and HepG2 tox -23%.
Screening COc1ccc(NS(=O)(=O)c2cccc(NC(=O)NC3CCCCC3)c2)cc1 returned DT40 TDP1 CPT inconclusive, TGFb inhibitor -8%, DT40 TDP1 no CPT 23µM*, HepG2 tox -19%, IL1B secr inh -69* and ASM inhibitor -7%.
Screening Cc1cc(C)c(NC(=O)Cn2c(=O)n(-c3ccc(CC(=O)NCC4CCCO4)cc3)c(=O)c3ccccc32)c(C)c1 (stereo unspecified) returned DT40 TDP1 CPT -1%, TGFb inhibitor -15%, DT40 TDP1 no CPT -15%, HepG2 tox 5%, IL1B secr inh inconclusive and ASM inhibitor 4%.
Screening CCCSc1ccc([C@H]2N[C@@](C)(C(=O)OC)[C@H]3C(=O)N(C)C(=O)[C@@H]23)cc1OC returned DT40 TDP1 CPT -6%, TGFb inhibitor -7%, DT40 TDP1 no CPT inconclusive, HepG2 tox -12%, IL1B secr inh 27 and ASM inhibitor -7%.
For COc1cc(C2NC(=S)NC(c3ccccc3)=C2C(C)=O)cc(Cl)c1OCC(=O)O (stereo unspecified) the results were DT40 TDP1 CPT -11%, TGFb inhibitor -2%, DT40 TDP1 no CPT -7%, HepG2 tox 9%, IL1B secr inh 5 and ASM inhibitor 2%.
For NC(=O)N1CCN(CCCN2c3ccccc3Sc3cc(Cl)ccc32)CC1 the results were DT40 TDP1 CPT inconclusive, TGFb inhibitor -2%, DT40 TDP1 no CPT inconclusive, HepG2 tox -33% and IL1B secr inh -28.
CCc1cc(=O)oc2cc(C)cc(OCC(=O)N[C@@H](CSCc3ccccc3)C(=O)O)c12 was read as DT40 TDP1 CPT 5%, TGFb inhibitor 1%, DT40 TDP1 no CPT -17%, HepG2 tox -15%, IL1B secr inh -10 and ASM inhibitor 18%.
For CC1CCCC(NC(=O)CN2C(=O)NC(C)(c3ccccc3)C2=O)C1C (stereo unspecified) the results were DT40 TDP1 CPT -6%, TGFb inhibitor 10%, DT40 TDP1 no CPT -11%, HepG2 tox -3%, IL1B secr inh -2 and ASM inhibitor 0%.
Screening CC1(c2ccc(OCC#N)cc2)C=C(c2ccc(OCC#N)cc2)n2nc(C(F)(F)F)nc2N1 (stereo unspecified) returned DT40 TDP1 CPT inconclusive, TGFb inhibitor inconclusive, DT40 TDP1 no CPT inconclusive, HepG2 tox 2%, IL1B secr inh -86* and ASM inhibitor -11%.
Screening CNC(=O)c1cc2c(ccc3ccccc32)o1 returned DT40 TDP1 CPT 2%, TGFb inhibitor -25%, DT40 TDP1 no CPT 0%, HepG2 tox -3%, IL1B secr inh 0 and ASM inhibitor -2%.
COC(=O)c1c(C)oc2ccc(N(C(=O)c3ccncc3)S(=O)(=O)c3cc(C)c(C)cc3C)cc12 was read as DT40 TDP1 CPT 10µM*, TGFb inhibitor inconclusive, DT40 TDP1 no CPT 5.2µM* and HepG2 tox -36%.
For Nc1c(C(=O)Nc2ccccc2)sc2nc3c(c(-c4ccco4)c12)CCC3 the results were DT40 TDP1 CPT 8.2µM*, TGFb inhibitor -5%, DT40 TDP1 no CPT 9.2µM*, HepG2 tox -55%, IL1B secr inh -25 and ASM inhibitor -22%.
`Cc1ccc(Cn2c(=O)c3ccccc3n3c(CCC(=O)O)nnc23)cc1` gave DT40 TDP1 CPT 3%, TGFb inhibitor 13%, DT40 TDP1 no CPT 3%, HepG2 tox -3%, IL1B secr inh -10 and ASM inhibitor -8%.
Screening COc1ccc(Nc2nc(-c3cccs3)nc3ccccc23)c(OC)c1 returned DT40 TDP1 CPT 16µM*, TGFb inhibitor 5%, DT40 TDP1 no CPT 13µM*, HepG2 tox -8%, IL1B secr inh -16 and ASM inhibitor 2%.
For CCCC(=O)Nc1cc(C)c(O)c(-c2nc3ncccc3o2)c1 the results were DT40 TDP1 CPT -9%, TGFb inhibitor -10%, DT40 TDP1 no CPT -19% and HepG2 tox -14%.
For Cc1csc2c(N3CCN(C(=O)Nc4ccccc4)CC3)ncnc12 the results were DT40 TDP1 CPT 9.2µM*, TGFb inhibitor -2%, DT40 TDP1 no CPT 16µM*, HepG2 tox -10%, IL1B secr inh inconclusive and ASM inhibitor 2%.
`CCOC(=O)c1c(-c2ccc(C)o2)csc1NC(=O)CSc1nncs1` gave DT40 TDP1 CPT 23µM*, TGFb inhibitor -14%, DT40 TDP1 no CPT 16µM*, HepG2 tox -27%, IL1B secr inh 22 and ASM inhibitor 0%.
Screening COc1cc2c(cc1OC)C(c1ccccc1N)=NCC2 returned DT40 TDP1 CPT inconclusive, TGFb inhibitor 4%, DT40 TDP1 no CPT 21µM*, HepG2 tox -2%, IL1B secr inh -19 and ASM inhibitor -2%.
Screening CCC(=O)N1CCC(C)(C(=O)Nc2ccc3c(c2)OCO3)C1 (stereo unspecified) returned DT40 TDP1 CPT inconclusive, TGFb inhibitor 15%, DT40 TDP1 no CPT -6%, HepG2 tox -2% and IL1B secr inh 5.
`Clc1ccc(C[n+]2cc(-c3ccccc3)n3c2CCCCC3)c(Cl)c1` gave DT40 TDP1 CPT 0.46µM*, TGFb inhibitor inconclusive, DT40 TDP1 no CPT 0.26µM*, HepG2 tox -31%, IL1B secr inh -91* and ASM inhibitor 2%.
